91 compounds from PubChem BioAssay AID1259313 (Sanford-Burnham Center for Chemical Genomics, 2017) can be followed below.

In all, about 340,000 compounds went through this assay and about 8,500 (2.5%) were called active. Only a selection was taken, and actives are over-represented in it overall. Unmarked numbers belong to inactive results.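 Rule for the calls: active = melting temperature shift of at least 10% of the positive control shift, at one fixed dose; inactive = the rest.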

For this experiment, the system named is Glutamate receptor ionotropic, NMDA 3A (GRIN3A) ligand-binding domain. Kind of experiment: NR3A LBD thermal stabilization by compounds – biophysical, differential scanning fluorimetry, uHTS, primary screen (AID 1259313). As to conditions: at 25 µM, hits give high values, 0% = protein alone, 100% = glycine-bound protein. (In general: In DSF a fluorescence change marks the thermal transition of the protein.)
Turning to `COc1cccc(CC2(CO)CCCN(Cc3nc(-c4cccs4)oc3C)C2)c1` (stereo unspecified), the Tm shift relative to glycine control was -1.72%. In the case of `Cc1ccc(C(=O)Nc2ccc(NC(=O)c3cccs3)cc2)c(C)c1`, the Tm shift relative to glycine control is 28.3% (active).

In the case of `O=C(NC(Cc1c[nH]c2ccccc12)C(=O)O)/C(=C/c1ccco1)NC(=O)c1ccccc1` (stereo unspecified), the Tm shift relative to glycine control was 5.13%. As for `Cc1ccc(-c2cc(C(=O)N/N=C/C=C/c3ccccc3)n[nH]2)o1`, the figure is 19.9% (active); as for `CCOC(=O)c1cc(=O)c2ccc(OCc3ccccc3)cc2o1`, 2.08%. For the compound `CC(C)c1c(C(=O)N/N=C/c2ccccc2C(=O)O)nnn1-c1nonc1N`, the Tm shift relative to glycine control is -7.76%. As for `Cc1cc(Cl)c(S(=O)(=O)NCCC(=O)O)cc1OCC(N)=O`, the figure is -2.09%.

For the compound `Cc1ccc(CNC(=O)[C@@H](NC(=O)Cc2ccccc2)C(C)C)cc1`, the Tm shift relative to glycine control was -6.13%. In the case of `Nc1ncnc(Nc2cccc(Cl)c2Cl)n1` it was -0.42%; in that of `Cc1cccc(NC(=S)Nc2ccc(Cl)c(Cl)c2)c1`, 14.9% (active). On to `O=C(Nc1cccc(-c2nc3ccccc3[nH]2)c1)c1ccc(C(=O)Nc2cccc(-c3nc4ccccc4[nH]3)c2)cc1`, for which the Tm shift relative to glycine control is 27.9% (active). As for `Cc1ccc(CNC(=O)c2cccc3c2C(=O)c2ccc(N4CCC(C)CC4)cc2S3(=O)=O)cc1`, the figure is 0.32%. As for `N#C/C(=C\c1ccccc1)c1n[nH]c(Cn2cncn2)n1`, the Tm shift relative to glycine control was -0.2%. `N#C/C(C(=S)Nc1ccccc1)=C1/NN=C(N2CCOCC2)N1c1ccccc1`: the Tm shift relative to glycine control was 1.45%.

Regarding `COC(=O)c1ccc(COc2cc([N+](=O)[O-])cc3cccnc23)cc1`, the Tm shift relative to glycine control is -1.16%. In the case of `O=C(COc1cccc(-n2cnnn2)c1)NCCC1=CCCCC1` it was -4.1%; in that of `Cc1nc2ccccc2nc1N/N=C/c1ccc(O)cc1O`, 34.3% (active); in that of `O=C(Nc1ccnc(-c2ccncc2)n1)c1cccs1`, -0.64%. In the case of `COc1cc(/C=N/Nc2nc3ccccc3s2)ccc1O` it was 20.7% (active); in that of `Cn1cc(/C=C/C(=O)N2CCCC(C(=O)c3ccc(C(F)(F)F)cc3)C2)cn1` (stereo unspecified), 1.32%. As to `Cc1cccc(C(=O)Nc2nnc(Cc3c[nH]c4ccccc34)s2)c1`, the Tm shift relative to glycine control was -7.42%. In the case of `COCC1CCN(C(=O)c2ccc3oc(Cc4ccccc4)nc3c2)C1` (stereo unspecified) it was -2.47%; in that of `Cc1ccc(C(=O)N/C(=C/c2cccs2)C(=O)N2CCCCC2)cc1`, -1.69%. In the case of `CC1CCCC(NC(=O)CSc2nccn2C)C1C` (stereo unspecified) it was 3.2%. In the case of `CCCCN(CC)C(=O)C1CCCN(S(=O)(=O)c2cccc3nsnc23)C1` (stereo unspecified) it was -4.45%; in that of `CCCCCCC(O)(CCN1CCCCC1)c1ccccc1` (stereo unspecified), -3.65%.

As to `CC(C)c1c(C(=O)N/N=C/c2ccc(-c3ccccc3)cc2)nnn1-c1nonc1N`, the Tm shift relative to glycine control was 1.62%. As for `CC1=NN(C(N)=S)C(=O)C1N=Nc1cc(Cl)ccc1Cl` (stereo unspecified), the figure is 8.72%; as for `Cc1nc2ccc(C(=O)N/N=C/c3ccc(O)cc3)cc2[nH]1`, -4.58%; as for `CC(=O)N1C(=O)/C(=C2\SC(=S)N(NC(=O)c3ccc(O)cc3)C2=O)c2ccccc21`, 21.7% (active). As to `COCCNc1nc(N)c([N+](=O)[O-])c(N2CCCCCC2)n1`, the Tm shift relative to glycine control was 0.58%. As for `CCCOn1c(-n2nc(C)cc2C)nc2ccccc2c1=O`, the figure is 1.18%.

On to `Cc1ccc(S(=O)(=O)N(C)c2ccc(OCC(=O)OCC(=O)N(CC#N)c3ccccc3)cc2)cc1`, for which the Tm shift relative to glycine control is 2.35%. As for `COc1cc([N+](=O)[O-])ccc1NC(=O)COC(=O)CCOc1ccc(C)cc1`, the figure is 2.57%; as for `COC1=CC(=O)OC(c2ccc(OC)cc2)C1` (stereo unspecified), 3.44%; as for `Cc1noc(C)c1S(=O)(=O)Nc1ccc(C(=O)N2CCN(c3ccc(F)cc3)CC2)cc1`, -0.58%.

As to `C[C@@H]1C(c2ccc(F)cc2)=NN(c2ccc(Br)cc2)[C@H]1C(=O)N1CCOC1=O`, the Tm shift relative to glycine control is 7.36%. In the case of `C#CCOCCOCCOCCNc1nc(N2CCN(C(=O)CCCCCCCCCCNC(=O)[C@H]([C@@H](C)CC)n3cc(CCCCN=C(N)N)nn3)CC2)nc(N2CCN(C(=O)CCCCCCCCCCNC(=O)[C@H](CO)n3cc(CCCSC)nn3)CC2)n1` it was 17% (active); in that of `COc1ccc(NC(=O)C2CCN(S(=O)(=O)c3ccc4[nH]c(=O)oc4c3)CC2)c(OC)c1`, -2.13%. As for `O=C(CN1CCN(C(=S)NC2CCCC2)CC1)Nc1ccc(Oc2ccccc2)cc1`, the figure is -2.87%; as for `O=C1NC(Nc2nc3ccccc3s2)(C(F)(F)F)C(=O)N1C1CCCCC1` (stereo unspecified), 13.7% (active); as for `COc1cc(CO)c(C2(CO)CCCC2)cc1OC`, -9.65%. In the case of `COc1cccc(N2CC(C(=O)NCc3n[nH]c(=O)c4ccccc34)CC2=O)c1` (stereo unspecified) it was -0.43%; in that of `COc1ccc(-c2noc(C(C)NS(=O)(=O)c3ccc(NC(C)=O)cc3)n2)cc1` (stereo unspecified), -8.89%. `CCOC(=O)N1CCN(C(=O)CN(C2CCCCC2)S(C)(=O)=O)CC1`: the Tm shift relative to glycine control was -2.35%.

Regarding `O=C(NCc1ccc2c(c1)OCO2)C12CC3CC(CC(C3)C1)C2`, the Tm shift relative to glycine control was -0.27%. As for `CC(C)(Oc1ccc(C2CC2(Cl)Cl)cc1)C(=O)O` (stereo unspecified), the figure is -0.77%; as for `CCCCCCCCCCOC(=O)Cn1c(COc2ccc(C)cc2)[n+](C)c2ccccc21`, -408%; as for `COc1ccc(/C=C/C(=O)c2ccc(NS(=O)(=O)c3ccc(C)cc3)cc2)cc1O`, 24.6% (active). In the case of `CCCCNC(=O)c1onc(CSc2cccc(OC)c2)c1C(=O)O` it was 3.23%.

In the case of `O=[N+]([O-])c1cccc(C=NN=Cc2ccccc2O)c1`, the Tm shift relative to glycine control was -1.4%. In the case of `CCOC(=O)c1ccc(NC(=O)c2c(NCc3ccccc3)[nH]c(=O)[nH]c2=O)cc1` it was 14.9% (active). In the case of `COc1ccc(C(c2nnnn2Cc2cccs2)N2CCN(c3ccccc3)CC2)cc1OC` (stereo unspecified) it was 0%. In the case of `O=C(CNCCO)NC12CC3CC(CC(C3)C1)C2` it was -0.61%.

On to `COC(C(=O)NCc1ccccc1C)c1ccccc1` (stereo unspecified), for which the Tm shift relative to glycine control was -0.62%. As for `CC(=O)c1ccc(NC(=O)Nc2ccc([N+](=O)[O-])cc2C)cc1`, the figure is 7.59%; as for `COc1ccc([C@H]2CC(=O)C=C(/C=C/c3ccccc3)C2)cc1`, -0.08%; as for `COC(=O)c1cn(CC(=O)NCc2cccs2)c2ccccc12`, 11.7% (active). Take `CC(C)NC(=O)C(=O)NCCCOC(C)C`: the Tm shift relative to glycine control is 18.7% (active). In the case of `CC1(NC(=O)CCS(=O)(=O)c2ccc(Cl)cc2)CCS(=O)(=O)C1` (stereo unspecified) it was 1.08%; in that of `O=C(NNC(=O)c1ccc(-n2cncn2)c([N+](=O)[O-])c1)c1ccccc1`, 3.86%; in that of `COc1ccc(/C=N/Nc2nc(-c3ccc(C)cc3)c(C#N)c(=O)[nH]2)cc1`, -2.83%.

For `Cc1cc(-n2nc(C)cc2C)n2ncc(-c3ccccc3)c2n1`, the Tm shift relative to glycine control was 0.25%. As for `O=C(COC(=O)c1ccc(F)cc1)Nc1ccc2c(c1)OCO2`, the figure is -2.46%; as for `O=C(Nc1ccc(N2CCOCC2)nc1)c1c(F)cccc1F`, 1.58%.

`Cc1cc(C(=O)OCC(=O)NCc2ccco2)c(C)n1-c1ccccc1`: the Tm shift relative to glycine control is -1.04%. For `O=C(COc1ccccc1)Nc1ccc(F)cc1`, the Tm shift relative to glycine control was -8.63%. In the case of `NC(=O)CC[C@@H]1NC(=O)[C@H](CO)NC(=O)c2cc([N+](=O)[O-])cc(I)c2NCC[C@@H](C(N)=O)NC1=O` it was -0.81%; in that of `C=CCn1c(=NC(=O)c2ccc(S(=O)(=O)N3CCCC3)cc2)sc2cc(NC(C)=O)ccc21`, 18.6% (active). As for `COc1ccc(S(=O)(=O)N2CCN(c3ncnc4c(-c5ccccc5)nsc34)CC2)cc1`, the figure is -1.19%; as for `Cc1ccc(S(=O)(=O)N2CCN=C2SCc2c(F)cccc2Cl)cc1`, 0.68%; as for `Cc1cccc(C(=O)Nc2ccc(Oc3cnccn3)cc2)c1`, 1.77%.

Regarding `O=[N+]([O-])c1ccccc1S(=O)(=O)Nc1cccc2cccnc12`, the Tm shift relative to glycine control was -0.26%. In the case of `c1ccc(COc2ccccc2CNCc2cccnc2)cc1` it was -0.7%. As for `Cc1ccccc1NC(=O)c1ccc(COc2ccc3c(C)cc(=O)oc3c2)cc1`, the figure is 12% (active); as for `Cn1cccc1/C=C1\SC(=S)N(NC(=O)c2ccc(Cl)cc2)C1=O`, 8.58%.

For the compound `Cc1ccc(C)c(NC(=O)COC(=O)c2nn(C)c(=O)c3ccccc23)c1`, the Tm shift relative to glycine control was 0.34%. On to `Cc1ccc(NC(=O)Nc2ccc3oc(C)nc3c2)cc1`, for which the Tm shift relative to glycine control is -7.01%.

As to `CCCc1cc(C(=O)Nc2ccc(C(=O)OC)cc2)cs1`, the Tm shift relative to glycine control was -10.4%. In the case of `CCCc1cc(C(=O)Nc2ccc(Cl)cn2)cs1` it was 0.69%. In the case of `CC1=C(C(=O)OC(C)(C)C)C(c2ccc(Br)cc2)NC(=O)N1CCCC(=O)O` (stereo unspecified) it was 0.08%; in that of `O=C(NNC(=O)c1ccccc1O)c1ccccc1O`, 2.79%. As for `O=C(NC(Cc1ccc(O)cc1)C(=O)O)/C(=C/c1ccccc1)NC(=O)c1ccccc1` (stereo unspecified), the figure is -1.28%; as for `Cc1c(CC(=O)NCC(=O)NCC(=O)O)c(=O)oc2cc3oc4c(c3cc12)CCCC4`, 31.7% (active). `CN(CC(=O)Nc1ccccc1[N+](=O)[O-])Cc1ccc(Br)cc1`: the Tm shift relative to glycine control was -2.8%.

Take `Cc1ccc(C(=O)NNC(=O)c2cccs2)cc1`: the Tm shift relative to glycine control was 0.08%.

Turning to `Cc1ccc(C2(C)NC(=O)N(CC(=O)Nc3ccccc3C(=O)N3CCCCC3)C2=O)cc1` (stereo unspecified), the Tm shift relative to glycine control was -1.86%. As for `O=C(c1cc(-c2cccc(O)c2)on1)N1CCc2ccccc2C1`, the figure is -13.5%; as for `Cc1cc(NC(=O)CN2C(=O)NC(CCc3ccccc3)C2=O)no1` (stereo unspecified), 0%.

On to `Cc1ccc(SCc2c(C(=O)N/N=C/C3CC=CCC3)nnn2-c2nonc2N)cc1` (stereo unspecified), for which the Tm shift relative to glycine control was 85.4% (active).

On to `Cc1cc(C)nc(NS(=O)(=O)c2ccc(N/C=C\C(=O)c3cccs3)cc2)n1`, for which the Tm shift relative to glycine control is -2.02%.
